Results taken from PubChem BioAssay AID720517 (National Center for Advancing Translational Sciences (NCATS), 2013).
Records with an inconclusive call do not appear. Where a call stands in place of a potency, no number is given. Active and inactive are the calls of the source. Calls come from the whole dose curve; as a rule, active = well fitted activation curve with a large enough effect; inconclusive = small, poorly fitted or top-dose-only effect; inactive = flat fitted curve, though single readings scatter.

Assay: qHTS for Inhibitors of Cell Surface uPA Generation: FP59 Counterscreen for Cherry-picked Compounds
Settings: FP59 anthrax toxin cytotoxicity counterscreen, cells; series mostly up to 115 µM
Potency is the fitted concentration of half-maximal effect.

| SMILES | Potency |
| --- | --- |
| COC(=O)[C@@]1(Cc2ccc(F)cc2)[C@H]2c3cc(C(=O)N(C)C)n(Cc4c(CO)[nH]cc(C)c4=O)c3C[C@H]2CN1C(=O)c1ccccc1 | inactive |
| Cc1c(C(=O)N(Cc2ccccc2Cl)C2CCS(=O)(=O)C2)oc2ccccc12 (centres undefined) | inactive |
| COc1ccc2c(c1)c1nnc(SCC(=O)Nc3ccccc3F)nc1n2C | inactive |
| CCCOC(=O)CSC1=C(C#N)C(c2ccccc2Cl)CC(=O)N1 (centres undefined) | inactive |
| COc1ccc(CNC(=O)C2CCC(CNS(=O)(=O)c3ccc(C)cc3)CC2)cc1 (centres undefined) | inactive |
| CC/C(=N\Nc1ccccc1[N+](=O)[O-])c1ccc(O)cc1 | inactive |
| CC1(c2cccc([N+](=O)[O-])c2)CC(C)(C)N(C(=O)c2ccccc2)c2ccccc21 (centres undefined) | inactive |
| Cc1ccc(S(=O)(=O)NNC(=O)c2ccc(F)cc2)cc1 | inactive |
| O=C(Cc1n[nH]c(=O)c2ccccc12)Nc1cccc(S(=O)(=O)N2CCCCCC2)c1 | inactive |
| Cc1cc2c(cc1S(=O)(=O)Nc1ccc(F)cc1)n(C)c(=O)c(=O)n2C | inactive |
| CC(C)C(NC(=O)Cc1ccccc1)C(=O)N1CCN(c2cccc(Cl)c2)CC1 (centres undefined) | inactive |
| CCOc1ccc(NS(=O)(=O)c2ccc(C(=O)N3CCC3)cc2)cc1 | inactive |
| COCCn1nnnc1C(C(C)C)N1CCCC(C)C1 (centres undefined) | inactive |
| COc1ccc(C(=O)N2CCN(c3ccc(C(C)=O)cc3)CC2)cc1S(=O)(=O)N1CCCC1 | inactive |
| Cc1nc2ccccc2c2oc(C(=O)Nc3ccc4c(c3)OCCO4)cc12 | inactive |
| O=C1NCCN1C(=O)N(c1ccccc1)c1ccccc1 | inactive |
| Cc1cccc(NC(=O)c2cc3c(=O)n4ccccc4nc3s2)c1 | inactive |
| Cc1noc(C)c1CSCC(=O)Nc1cc(Cl)ccc1N1CCCCC1 | inactive |
| CCOC(=O)C1=C(CN2CCN(C(=O)c3ccco3)CC2)NC(=O)NC1c1ccccc1 (centres undefined) | inactive |
| COC(=O)CCNS(=O)(=O)c1ccc2nsnc2c1 | inactive |

| SMILES | Potency |
| --- | --- |
| COc1ccc(CC(=O)NNS(=O)(=O)c2ccccc2[N+](=O)[O-])cc1OC | inactive |
| Oc1ccc(/C=N/Nc2cccc(Cl)n2)c(O)c1 | inactive |
| C=CCOC(=O)C1=C[C@H](c2ccc(C(F)(F)F)cc2)[C@@H](CCCO)[C@H](OCC)O1 | inactive |
| CC(=O)Oc1ccc(OC(C)=O)c(SCCCCCCl)c1 | inactive |
| CC(=O)Nc1nc2ccccc2[nH]1 | inactive |
| Cc1ccccc1C(=O)Nc1ccccc1N1CCCCC1 | inactive |
| CNC(=O)[C@@H]1CCC(=O)N1 | inactive |
| C/C(=N\NC(=O)c1cccc([N+](=O)[O-])c1)c1cccnc1 | inactive |
| COc1cc(C(=O)N/N=C(\Cc2ncc[nH]2)c2ccccc2)cc(OC)c1OC | inactive |
| C=CS(=O)(=O)c1ccc(Oc2ccc(S(=O)(=O)C=C)cc2)cc1 | 52.1 µM (active) |
| C=CC[n+]1c(/C=C/c2ccc(OC(C)=O)c(OC)c2)ccc2ccccc21 | inactive |
| CC1(C)CC(CCC(=O)NC(=S)Nc2ccccc2Cl)C(=O)O1 (centres undefined) | inactive |
| Oc1c(N=NC(=S)Nc2ccccc2F)c2ccccc2n1Cc1ccccc1Cl | inactive |
| CCOC(=O)N1CCN(c2c(NCCCN3CCCCCC3)c(=O)c2=O)CC1 | inactive |
| COCCN(C(=O)c1ccccc1OC)c1nnc(C)s1 | inactive |
| Cc1nc([N+](=O)[O-])cn1CCCCN1C(=O)c2ccccc2C1=O | inactive |
| CC1Cc2nc(SCC(=O)N3CCCC3)n(C)c(=O)c2S1 (centres undefined) | inactive |
| Cc1cccc(/C=N/Nc2cc(N3CCOCC3)nc(N3CCOCC3)n2)c1 | inactive |
| Brc1ccsc1/C=N/Nc1ccccc1 | inactive |
